From PubChem BioAssay (NCATS)
Results filed as inconclusive are left out. Calls of active or inactive are those of the source. Unless noted, the call rests on the fitted dose curve; in most records, active means well fitted curve in the direction sought with a large enough effect; inconclusive means small, poorly fitted or top-dose-only effect, or another doubt; inactive means no such curve, though single readings can be large; an effect the other way counts as inactive or inconclusive.

Tests used:
[1] = HTS Assay for Allosteric Antagonists of the Human D2 Dopamine Receptor: Hit Validation in HTRF (AID 624455);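 further: stable D1 dopamine receptor cell line scored for blocking the D1 response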
Method in brief: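 Signal from an HTRF read-out in D1-expressing stable cells gave hit activity as inhibition of the D1 response.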

[2] = target: Arylsulfatase A (Homo sapiens) (UniProt P15289); assay: qHTS screen for enhancers of Arylsulfatase A (ASA1): LOPAC Validation Assay (AID 720538)
Chain of Arylsulfatase A (Homo sapiens) (P15289 whole entry, looked up): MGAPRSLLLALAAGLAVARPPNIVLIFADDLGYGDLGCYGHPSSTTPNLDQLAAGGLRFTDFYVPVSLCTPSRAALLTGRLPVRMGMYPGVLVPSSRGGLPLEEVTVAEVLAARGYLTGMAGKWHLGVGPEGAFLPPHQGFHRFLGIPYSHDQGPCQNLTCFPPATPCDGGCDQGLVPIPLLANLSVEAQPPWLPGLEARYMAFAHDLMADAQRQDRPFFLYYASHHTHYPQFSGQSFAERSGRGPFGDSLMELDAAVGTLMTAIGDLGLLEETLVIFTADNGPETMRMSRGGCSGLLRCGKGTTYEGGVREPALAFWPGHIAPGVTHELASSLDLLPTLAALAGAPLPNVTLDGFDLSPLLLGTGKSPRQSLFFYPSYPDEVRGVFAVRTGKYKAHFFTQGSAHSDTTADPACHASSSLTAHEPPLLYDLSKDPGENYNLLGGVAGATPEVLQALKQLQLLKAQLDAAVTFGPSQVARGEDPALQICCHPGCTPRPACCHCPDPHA
Method in brief: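 Read-out: fluorescence at Ex=525/Em=598 nm after 1N NaOH final stop. Patient fibroblasts carrying ASA-I179S had 48h compound exposure, then 14h room-temperature pNCS hydrolysis (0.5mM final) in lysis buffer. Signal increase = enhanced activity.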

[3] = qHTS for compounds that reverse cellular toxicity of Amyloid beta (A-beta) peptide in yeast: LOPAC Validation Assay (AID 720559)
Method in brief: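 OD600 growth readout after 48 hr at 30 C; A-beta-toxic yeast plus pinned compounds in medium. Normalization: DMSO = negative, equimolar FeCl3 + clioquinol = positive.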

[4] = qHTS for Activators of Parkin Expression: LOPAC Validation Assay (NLuc Reporter) (AID 720572)
Method in brief: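 Neuronal line stably carrying a FLuc/NLuc coincidence reporter under the Parkin promoter, seeded 24 h, then dosed in 7-point series for 24 h at 37 C. NLuc luminescence read after FLuc; normalized to DMSO and positive control (100%).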

[5] = qHTS for Activators of Parkin Expression: LOPAC Validation Assay (FLuc Reporter) (AID 720573)
Method in brief: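 FLuc luminescence read-out from a neuronal line expressing a Parkin-promoter-driven coincidence reporter. Cells treated 24 h at 37 C, 5% CO2 with compounds at 7 concentrations; signal increase normalized to DMSO and positive control.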

[6] = target: T1, Hexokinase-4 (Homo sapiens) + Glucokinase regulatory protein (Homo sapiens) (UniProt P35557+Q14397); assay: qHTS assay for inhibitors of recombinant human GCK-GKRP interaction: Diaphorase-coupled assay (AID 743205)
T1 sequence (P35557 whole entry, looked up): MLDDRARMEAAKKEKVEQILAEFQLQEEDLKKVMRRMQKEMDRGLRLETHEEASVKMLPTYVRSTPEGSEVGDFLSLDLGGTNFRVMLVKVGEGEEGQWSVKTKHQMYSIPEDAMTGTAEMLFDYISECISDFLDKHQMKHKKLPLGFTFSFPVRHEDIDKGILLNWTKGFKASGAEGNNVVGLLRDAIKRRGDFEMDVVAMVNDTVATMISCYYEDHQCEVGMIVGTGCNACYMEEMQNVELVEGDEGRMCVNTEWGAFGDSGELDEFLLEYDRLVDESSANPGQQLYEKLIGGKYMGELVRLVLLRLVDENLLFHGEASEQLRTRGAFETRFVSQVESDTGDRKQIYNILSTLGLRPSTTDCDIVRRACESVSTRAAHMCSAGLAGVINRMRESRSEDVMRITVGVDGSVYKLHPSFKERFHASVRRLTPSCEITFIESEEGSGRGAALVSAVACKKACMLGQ
T1 sequence (Q14397 whole entry, looked up): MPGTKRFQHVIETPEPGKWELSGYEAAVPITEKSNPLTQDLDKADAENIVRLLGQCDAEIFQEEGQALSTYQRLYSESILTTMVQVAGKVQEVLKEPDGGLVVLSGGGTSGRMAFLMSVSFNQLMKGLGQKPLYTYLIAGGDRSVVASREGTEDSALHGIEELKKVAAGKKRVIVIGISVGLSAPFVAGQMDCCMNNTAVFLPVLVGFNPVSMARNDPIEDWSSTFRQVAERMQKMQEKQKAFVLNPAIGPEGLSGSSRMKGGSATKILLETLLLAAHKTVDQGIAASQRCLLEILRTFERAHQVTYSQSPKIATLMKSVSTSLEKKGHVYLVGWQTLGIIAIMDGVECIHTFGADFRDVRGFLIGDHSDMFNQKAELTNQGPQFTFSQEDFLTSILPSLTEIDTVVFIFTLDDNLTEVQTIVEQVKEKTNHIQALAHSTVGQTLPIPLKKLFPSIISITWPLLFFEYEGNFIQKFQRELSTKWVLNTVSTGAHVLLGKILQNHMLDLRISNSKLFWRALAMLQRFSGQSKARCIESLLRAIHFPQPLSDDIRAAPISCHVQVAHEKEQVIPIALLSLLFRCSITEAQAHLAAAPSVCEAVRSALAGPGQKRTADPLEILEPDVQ
Method in brief: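 Resorufin fluorescence (525/590 nm), read each minute over 30 min, reports GCK activity coupled via G6PDH and diaphorase. Reaction: 10 nM GST-GCK, 10 nM FLAG-GKRP, 5 mM glucose, 0.4 mM ATP, 0.15 mM NADP+, 0.1 mM resazurin.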

[7] = target: T1, Hexokinase-4 (Homo sapiens) + Glucokinase regulatory protein (Homo sapiens); assay: qHTS assay for inhibitors of recombinant human GCK-GKRP interaction: ADP-Glo assay (AID 743206)
Method in brief: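 GST-GCK and FLAG-GKRP (15 nM each in the dispensed mix, with 2 uM S6P) react with 0.4 mM ATP and 5 mM glucose (final) in Hepes pH 7.6 for 60 min at room temperature. ADP is measured by ADP-Glo luminescence.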

[8] = target: T1, Hexokinase-4 (Homo sapiens) + Glucokinase regulatory protein (Homo sapiens); assay: qHTS assay for inhibitors of recombinant human GCK-GKRP interaction: HTRF assay (AID 743207)
Method in brief: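 HTRF read-out (ex 320 nm; 615/665 nm emission) after 60 min RT equilibration of 5 nM GST-GCK, 5 nM FLAG-GKRP, 2 uM S6P, compound and anti-FLAG/anti-GST detection antibodies; signal normalized between DMSO wells with and without GCK.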

[9] = Natriuretic polypeptide receptor (hNpr1) antagonism - Pilot counterscreen GloSensor control cell line (AID 1347045; calls by dose curve)
Method in brief: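 This counterscreen uses HEK293 cells expressing the GIP/pGS-40F cGMP biosensor. Compound-treated cells are challenged with 50 uM sodium nitroprusside, and the luciferase signal is compared before and after stimulation.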

[10] = target: Atrial natriuretic peptide receptor 1 (Homo sapiens) (UniProt P16066); assay: Natriuretic polypeptide receptor (hNpr1) antagonism - Pilot screen (AID 1347049; calls by dose curve;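 further: agonist-evoked cGMP luminescence read 20 min after hNppA addition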)
Method in brief: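 HEK293 cells co-expressing hNpr1 and the GloSensor pGS-40F cGMP luciferase sensor were preloaded with 2% GloSensor reagent for 2 h. Compounds were added for 30 min at room temperature, then cells were stimulated with 0.1 nM hNppA for 20 min before luminescence readout.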

[11] = target: T2, Tyrosine-protein phosphatase non-receptor type substrate 1 (Homo sapiens) + Leukocyte surface antigen CD47 (Homo sapiens) (UniProt P78324+Q08722); assay: CD47-SIRPalpha protein protein interaction - LANCE assay qHTS validation (AID 1347057; active means well fitted curve in the direction sought with a large enough effect in the signal ratio, with a control signal flat, not every such curve was filed as active; the % refers to the signal ratio)
T2 sequence (P78324 whole entry, looked up): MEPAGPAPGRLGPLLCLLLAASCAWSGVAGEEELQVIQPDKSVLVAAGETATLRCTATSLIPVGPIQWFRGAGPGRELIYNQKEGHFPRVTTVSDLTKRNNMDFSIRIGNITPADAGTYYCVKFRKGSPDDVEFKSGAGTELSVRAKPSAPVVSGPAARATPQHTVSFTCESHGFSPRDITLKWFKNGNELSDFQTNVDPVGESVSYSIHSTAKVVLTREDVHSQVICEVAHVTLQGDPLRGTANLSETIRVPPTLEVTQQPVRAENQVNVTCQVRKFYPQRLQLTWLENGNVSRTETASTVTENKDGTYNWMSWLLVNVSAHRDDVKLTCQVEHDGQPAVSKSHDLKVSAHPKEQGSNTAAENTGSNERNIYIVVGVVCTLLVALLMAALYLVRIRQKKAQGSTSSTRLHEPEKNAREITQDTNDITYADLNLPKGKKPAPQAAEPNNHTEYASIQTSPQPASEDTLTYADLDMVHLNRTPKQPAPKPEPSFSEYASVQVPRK
T2 sequence (Q08722 whole entry, looked up): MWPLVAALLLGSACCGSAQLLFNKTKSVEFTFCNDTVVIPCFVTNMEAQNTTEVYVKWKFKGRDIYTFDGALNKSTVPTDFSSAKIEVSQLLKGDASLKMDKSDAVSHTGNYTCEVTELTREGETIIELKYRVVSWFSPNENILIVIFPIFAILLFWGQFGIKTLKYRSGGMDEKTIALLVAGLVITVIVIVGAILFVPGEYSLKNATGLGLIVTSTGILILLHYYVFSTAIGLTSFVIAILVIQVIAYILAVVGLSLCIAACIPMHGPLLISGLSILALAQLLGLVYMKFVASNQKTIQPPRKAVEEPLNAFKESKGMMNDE
Method in brief: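 First, His-tagged CD47 and Eu-labelled anti-His antibody met the compound for 30 min; next, site-specifically biotinylated SIRPalpha was added for 30 min; finally streptavidin-APC was added before reading the TR-FRET ratio.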

[12] = target: T2, Tyrosine-protein phosphatase non-receptor type substrate 1 (Homo sapiens) + Leukocyte surface antigen CD47 (Homo sapiens); assay: CD47-SIRPalpha protein protein interaction - HTRF assay qHTS validation (AID 1347058; active means well fitted curve in the direction sought with a large enough effect in the signal ratio, not every such curve was filed as active; the % refers to the signal ratio)
Method in brief: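 TR-FRET read (Ch1/Ch2 ratio) of soluble extracellular CD47 and Avi-biotinylated SIRPalpha domains in PBS pH 7.4 with 0.05% IGEPAL; 7-point compound titration. Sequential 30 min room-temperature steps; non-biotinylated SIRPalpha as control inhibitor.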

[13] = target: T2, Tyrosine-protein phosphatase non-receptor type substrate 1 (Homo sapiens) + Leukocyte surface antigen CD47 (Homo sapiens); assay: CD47-SIRPalpha protein protein interaction - Alpha assay qHTS validation (AID 1347059);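 further: bead proximity luminescence from CD47 binding SIRPalpha after compound preincubation with SIRPalpha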
Method in brief: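 Soluble extracellular domains: Avi-tag biotinylated SIRPalpha (25 nM) preincubated 30 min RT with compound, then 6His-CD47 (12.5 nM) 30 min; Ni-NTA acceptor and streptavidin donor beads (10 ug/mL) 30 min, AlphaScreen read. PBS pH 7.4, 0.05% IGEPAL.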

[14] = target: Parathyroid hormone/parathyroid hormone-related peptide receptor (Homo sapiens) (UniProt Q03431); assay: qHTS for PTHR1 Agonists: Optimization Screen against the NCGC LOPAC library (AID 1347079);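 further: GloSensor cAMP luminescence in HEK-293 GP2 cells expressing human PTHR1 with IBMX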
Chain of Parathyroid hormone/parathyroid hormone-related peptide receptor (Homo sapiens) (Q03431 whole entry, looked up): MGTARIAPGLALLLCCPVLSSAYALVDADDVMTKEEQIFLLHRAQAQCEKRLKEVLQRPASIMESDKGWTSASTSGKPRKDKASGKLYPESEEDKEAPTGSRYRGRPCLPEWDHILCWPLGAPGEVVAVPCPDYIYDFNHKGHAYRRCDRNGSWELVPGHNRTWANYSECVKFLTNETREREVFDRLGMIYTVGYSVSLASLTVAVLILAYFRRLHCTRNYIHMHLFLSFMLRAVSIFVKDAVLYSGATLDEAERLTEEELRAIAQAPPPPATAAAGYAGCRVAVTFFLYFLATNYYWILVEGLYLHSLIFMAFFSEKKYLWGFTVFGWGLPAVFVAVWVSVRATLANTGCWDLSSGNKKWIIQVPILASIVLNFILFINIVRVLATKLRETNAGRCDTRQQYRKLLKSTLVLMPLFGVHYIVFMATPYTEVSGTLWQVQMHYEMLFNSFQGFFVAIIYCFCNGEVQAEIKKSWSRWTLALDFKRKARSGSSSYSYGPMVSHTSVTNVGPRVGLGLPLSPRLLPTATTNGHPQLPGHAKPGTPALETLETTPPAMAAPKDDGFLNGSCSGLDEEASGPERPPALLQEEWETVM
Method in brief: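 Compounds were tested across a qHTS titration. PTHR1-expressing GP2 cells report cAMP rises via GloSensor luminescence after 1 hr compound exposure at 37C with IBMX present.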

[15] = target: N-terminal Xaa-Pro-Lys N-methyltransferase 1 (Homo sapiens) (UniProt Q9BV86); assay: qHTS Assay for Inhibitors of N-terminal methyltransferase 1 (NTMT1): LOPAC validation of the NTMT1 SAHH-coupled ThioGlo3 Assay (AID 1347143); further: potency means the concentration at half of the fitted maximal effect; nearly all actives have a fitted effect of over 70% in size
Chain of N-terminal Xaa-Pro-Lys N-methyltransferase 1 (Homo sapiens) (Q9BV86 whole entry, looked up): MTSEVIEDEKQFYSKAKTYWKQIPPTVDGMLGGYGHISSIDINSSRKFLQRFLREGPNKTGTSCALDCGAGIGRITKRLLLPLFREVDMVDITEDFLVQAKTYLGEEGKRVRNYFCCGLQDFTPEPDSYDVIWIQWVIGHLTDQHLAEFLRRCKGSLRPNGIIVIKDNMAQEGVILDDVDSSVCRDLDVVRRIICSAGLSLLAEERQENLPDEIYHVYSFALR
Method in brief: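 Fluorescence read-out (excitation 340nm, emission 450nm) of SAH-derived thiol, measured via SAHH coupling and ThioGlo3, taken immediately and after a 30 min room-temperature reaction, then normalized to the background read. Enzyme: NTMT1 at 125nM; cofactor SAM 100uM in the added reagent.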

[16] = qHTS to identify inhibitors of the type 1 interferon - major histocompatibility complex class I in skeletal muscle: primary screen against the NCATS LOPAC collection (AID 1347405);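 further: lytic HiBiT luminescence reporting HLA-B protein level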
Method in brief: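 Cells: C25cl48 human myoblasts, HiBiT-tagged HLA-B*08:01, stimulated with IFN-beta 4.0 ng/ml. Compounds are titrated 1:4.3 over 7 points from 46 uM final and incubated 24 hrs; endogenous MHC class I is quantified by HiBiT lytic luminescence.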

[17] = qHTS for inhibitors of adenylyl cyclases using a fission yeast platform: a pilot screen against the NCATS LOPAC library (AID 1347410)
Method in brief: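 Read-out: fbp1-GFP fluorescence by laser scanning cytometry (488 nm laser), a gain of signal when AC/cAMP-PKA signalling is inhibited. Strain CHP2027 expressing AC9, GNAS and PDE4D2; compounds at up to 57 µM; 18 h, 30C.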

[18] = Validation qHTS assay for inhibitors of Activation Induced Cytidine Deaminase (AID): UDG Counterscreen signal (AID 1347427)
Method in brief: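 Counterscreen read of UDG activity (2 U/mL, 4/3x) in the FRET deamination format with AID (1 uM, 4/3x), DJC20/DJC23 substrates (250 nM, 4x), 4 h at room temperature. NaOH stop, fluorescence at 560 ex/665 em.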

[19] = target: Single-stranded DNA cytosine deaminase (Homo sapiens) (UniProt Q9GZX7); assay: Validation qHTS assay for inhibitors of Activation Induced Cytidine Deaminase (AID): AID signal (AID 1347429)
Chain of Single-stranded DNA cytosine deaminase (Homo sapiens) (Q9GZX7 whole entry, looked up): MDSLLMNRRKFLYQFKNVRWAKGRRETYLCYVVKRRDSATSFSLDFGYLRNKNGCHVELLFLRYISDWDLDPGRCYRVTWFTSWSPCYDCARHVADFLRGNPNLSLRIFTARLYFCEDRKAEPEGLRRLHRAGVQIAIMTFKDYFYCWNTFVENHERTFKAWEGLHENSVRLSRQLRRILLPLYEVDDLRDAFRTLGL
Method in brief: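 In this coupled qHTS, AID deaminates a FRET-labelled ssDNA substrate in the presence of UDG over 4 hr at room temperature. Compounds span up to 114 uM final.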

[20] = target: Calcium and integrin-binding protein 1 (Homo sapiens) (UniProt Q99828); assay: Validation qHTS for Identification of Calcium Integrin Binding protein 1 (CIB1) Competitor (AID 1508618)
Chain of Calcium and integrin-binding protein 1 (Homo sapiens) (Q99828 whole entry, looked up): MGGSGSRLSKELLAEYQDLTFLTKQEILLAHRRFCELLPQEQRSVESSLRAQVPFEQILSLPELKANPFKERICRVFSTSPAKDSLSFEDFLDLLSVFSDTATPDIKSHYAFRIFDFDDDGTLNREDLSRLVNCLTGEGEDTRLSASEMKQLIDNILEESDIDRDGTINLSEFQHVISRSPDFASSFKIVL
Method in brief: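 CIB1-GST (1 uM final) incubated 15 min at room temperature with compounds (up to 114 uM), then FITC-labelled alphaIIb peptide (100 nM) added. FP read (Ex 480/Em 540) after 15 min, pH 7.4 buffer containing 5 mM CaCl2.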

[21] = Primary qHTS for small molecule stabilizers of the endoplasmic reticulum resident proteome: Secreted ER Calcium Modulated Protein (SERCaMP) assay (AID 1508630)
Method in brief: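 GLuc-SERCaMP-expressing SH-SY5Y cells, pretreated 16 h with compound, are challenged with thapsigargin to empty ER calcium stores; after 4 h, coelenterazine is added directly to the medium and luminescence is imaged.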

[22] = target: Papain (Carica papaya) (UniProt P00784); assay: Primary qHTS assay for inhibitors of the protease papain (AID 1645873);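 further: papain turnover of Z-FR-AMC read as the AMC fluorescence gain over 10 min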
Chain of Papain (Carica papaya) (P00784 whole entry, looked up): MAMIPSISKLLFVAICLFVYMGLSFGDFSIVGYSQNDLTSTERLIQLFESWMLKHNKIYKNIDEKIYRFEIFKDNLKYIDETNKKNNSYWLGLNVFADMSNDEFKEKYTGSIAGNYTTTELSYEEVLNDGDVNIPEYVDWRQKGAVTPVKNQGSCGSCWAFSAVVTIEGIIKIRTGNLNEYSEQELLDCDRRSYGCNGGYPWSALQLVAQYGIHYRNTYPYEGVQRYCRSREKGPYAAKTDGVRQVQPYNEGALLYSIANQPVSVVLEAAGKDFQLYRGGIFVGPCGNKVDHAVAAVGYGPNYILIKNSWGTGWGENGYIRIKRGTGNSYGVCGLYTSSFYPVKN

[23] = target: Catechol O-methyltransferase (Homo sapiens) (UniProt P21964); assay: Confirmatory Screen for Target Class Profiling of Small Molecule Inhibitors of Methyltransferases (AID 1745852; calls by dose curve); conditions: MTase-Glo luminescence, SAH detection, recombinant enzyme; measured here: COMT max response; stronger effect = lower value
Chain of Catechol O-methyltransferase (Homo sapiens) (P21964 whole entry, looked up): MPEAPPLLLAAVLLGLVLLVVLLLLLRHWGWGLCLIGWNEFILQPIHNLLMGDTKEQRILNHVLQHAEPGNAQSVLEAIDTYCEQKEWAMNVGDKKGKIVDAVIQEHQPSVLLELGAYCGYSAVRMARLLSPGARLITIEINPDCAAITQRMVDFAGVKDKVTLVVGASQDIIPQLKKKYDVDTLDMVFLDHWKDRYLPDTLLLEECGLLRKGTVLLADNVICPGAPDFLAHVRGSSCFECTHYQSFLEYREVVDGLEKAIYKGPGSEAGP

[24] = target: Guanidinoacetate N-methyltransferase (Homo sapiens) (UniProt Q14353); assay: as above; conditions: activity change, negative = inhibition: at 57.3 µM (top of the series) unless noted
[25] = target: Nicotinamide N-methyltransferase (Homo sapiens) (UniProt P40261); assay: as above; conditions: MTase-Glo luminescence, SAH detection, recombinant enzyme; measured here: NNMT max response; stronger effect = lower value
Chain of Nicotinamide N-methyltransferase (Homo sapiens) (P40261 whole entry, looked up): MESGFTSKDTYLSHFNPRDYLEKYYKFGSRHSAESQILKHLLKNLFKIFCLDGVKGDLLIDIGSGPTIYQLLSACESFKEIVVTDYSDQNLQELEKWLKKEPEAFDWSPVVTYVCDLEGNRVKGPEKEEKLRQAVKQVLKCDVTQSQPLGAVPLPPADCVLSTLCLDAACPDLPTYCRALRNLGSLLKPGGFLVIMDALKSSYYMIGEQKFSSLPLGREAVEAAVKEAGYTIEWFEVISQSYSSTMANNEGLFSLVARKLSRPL

[26] = target: Phenylethanolamine N-methyltransferase (Homo sapiens) (UniProt P11086); assay: as above; conditions: MTase-Glo luminescence, SAH detection, recombinant enzyme; measured here: PNMT max response; stronger effect = lower value
Chain of Phenylethanolamine N-methyltransferase (Homo sapiens) (P11086 whole entry, looked up): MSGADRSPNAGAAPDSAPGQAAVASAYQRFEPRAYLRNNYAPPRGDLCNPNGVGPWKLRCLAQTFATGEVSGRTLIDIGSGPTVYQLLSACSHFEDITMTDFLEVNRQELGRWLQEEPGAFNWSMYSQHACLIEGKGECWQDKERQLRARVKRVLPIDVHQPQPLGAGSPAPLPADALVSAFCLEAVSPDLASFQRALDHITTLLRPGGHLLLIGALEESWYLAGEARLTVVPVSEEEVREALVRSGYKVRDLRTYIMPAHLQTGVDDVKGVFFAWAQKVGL

[27] = target: Glutathione peroxidase 1 (Homo sapiens) (UniProt P07203); assay: Primary qHTS Assay for Inhibitors of Recombinant Selenoprotein Glutathione Peroxidase 1 (GPX1) (AID 1845191); further: nearly all actives have a fitted effect of over 65% in size
Method in brief: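 Recombinant GPX1 (10 nM final) was preincubated with compound for 30 min at room temperature, then reacted with 1 mM GSH, 0.5 mM CHP, 0.5 mM NADPH and 100 nM glutathione reductase; NADPH fluorescence (340/450 nm) was read at 0 and 15 min.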

[28] = target: Phospholipid hydroperoxide glutathione peroxidase GPX4 (Homo sapiens) (UniProt P36969); assay: Primary qHTS Assay for Inhibitors of Recombinant Selenoprotein Glutathione Peroxidase 4 (GPX4) (AID 1845192); conditions: outcome: dose series up to 50 µM unless noted; further: nearly all actives have a fitted effect of over 65% in size
Method in brief: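 GR-coupled readout: 100 nM GR, 1 mM GSH, 0.5 mM NADPH; NADPH fluorescence (ex 340/em 450 nm) read at t=0 and after 15 min RT. GPX4 200 nM, preincubated 30 min with compound; substrate 0.5 mM CHP.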

CN1C2CCCC1CC(NC(=O)c1nn(C)c3ccccc13)C2 (stereo not drawn)
1.32%: activity [23]
0.961%: activity [25]
5.2%: activity change, negative = inhibition [24]
active: Potency [15] 56.2 µM
4.07%: activity [26]
inactive: outcome [1] | Potency [2] | outcome [3] | outcome [4] | Potency [5] | outcome [6] | outcome [7] | outcome [8] | Potency [9] | Potency [10] | outcome [11] | outcome [12] | Potency [13] | outcome [14] | Potency [16] | outcome [17] | outcome [18] | Potency [19] | outcome [20] | Potency [21] | Potency [22] | Potency [27] | Potency [28]
